From PubChem BioAssay (NCATS)
Records with an inconclusive call do not appear. Calls of active or inactive are those of the source. Calls come from the whole dose curve; as a rule, active = well fitted inhibition curve with a large enough effect; inconclusive = small, poorly fitted or top-dose-only effect; inactive = no such curve, though single readings can be large or run the other way.

Assay: Primary qHTS for inhibitors of La Crosse Virus (LACV) - induced cell death in SH-SY5Y cells (AID 1508616);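 note: top concentration of the series differs between compounds; 0% = infected DMSO wells and 100% = uninfected DMSO wells; higher means more rescue of cells from virus-induced death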
Settings: SH-SY5Y LACV cytopathicity rescue, ATP luminescence, 6 d; series mostly up to 9.63 µM; activity change: at the top concentration
Summary of the method: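 SH-SY5Y, 6000 cells/well; cpd via pin tool in DMSO; LACV 0.01 MOI; 6 d 37C 5% CO2; ATPLite, 5 min RT; luminescence normalized to ±virus DMSO controls.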

Row | Structure (SMILES) | activity change
1 | CC(C)[C@@]1(NC(=O)[C@@H]2C[C@@H]3c4cccc5[nH]cc(c45)C[C@H]3N(C)C2)O[C@@]2(O)[C@@H]3CCCN3C(=O)[C@H](Cc3ccccc3)N2C1=O | -6.74% (inactive)
2 | CC(C)NP(=O)(NC(C)C)OP(=O)(NC(C)C)NC(C)C | 21.9% (inactive)
3 | CC(N)c1cccc(Cl)c1Cl (stereo not given) | -14.7% (inactive)
4 | OCc1cnc[nH]1 | 2.25% (inactive)
5 | Oc1ccc2c3c1O[C@H]1c4oc5ccccc5c4C[C@@]4(O)C(C2)N(CC2CC2)CCC314 (stereo not given in full) | 7.96% (inactive)
6 | Clc1ccc(N2CC3CCC(C2)N3)nn1 | -18% (inactive)
7 | CC(N)Cc1c[nH]c2ccc(OCc3cccs3)cc12 (stereo not given) | -9.04% (inactive)
8 | NCC(O)c1cc(O)c(O)cc1F (stereo not given) | 6.9% (inactive)
9 | C[C@H](N)Cc1cccc(C(F)(F)F)c1 | 21.4% (inactive)
10 | CCCN(CCC)C1CCc2cccc(O)c2C1 (stereo not given) | -8.77% (inactive)
11 | CN1CC[C@@]2(C)c3cc(OC(=O)Nc4ccccc4)ccc3N(C)[C@@H]12 | 0.603% (inactive)
12 | CN1C2CCC1CC(OC(c1ccccc1)c1ccccc1N)C2 (stereo not given) | -14.3% (inactive)
13 | COc1ccc2c(c1)C13CCCCC1C(C2)N(C)CC3 (stereo not given) | -19.4% (inactive)
14 | Cc1[nH]c2ccc(O)cc2c1CCN | 8.08% (inactive)
15 | C[C@H](N)CN1CCc2ccc(Br)cc21 | -5.05% (inactive)
16 | N[C@@]1(C(=O)O)CC[C@@H](C(=O)O)C1 | 28.4% (inactive)
17 | N#CCCN | 15.4% (inactive)
18 | CC12NC(Cc3ccccc31)c1ccccc12 (stereo not given) | 2.18% (inactive)
19 | NC(Cc1cc(O)c(O)cc1O)C(=O)O (stereo not given) | -16.9% (inactive)
20 | CC(C)(O)[C@@H]1C2OC(=O)[C@@H]1[C@]1(O)C[C@H]3O[C@]34C(=O)O[C@H]2[C@]14C (tested in a mixture with another compound) | -17.3% (inactive)
